Bioassay records: PubChem, National Center for Advancing Translational Sciences (NCATS)
Hits are enriched below; roughly 2.4% of the tested compounds scored in any of these assays.
D2 ag-1 = HTS Assay for Allosteric Agonists of the Human D2 Dopamine Receptor: Primary Screen for Agonists | D(2) dopamine receptor (Homo sapiens), P14416 | HEK293 T-REx D2 cells, calcium flux agonist mode | activation, % at 2 µM | 0.53% of 340,000 active | AID 485358, 2010;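 active means activation over 3 SD above normal in the single-dose calcium agonist read, cut at about 30% in these data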; further: 0% is about no effect
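Agonism scored from kinetic calcium signal (1 read/sec, 180 s) following compound pin transfer, after a 10 s baseline. Cells: HEK293 Trex line expressing inducible D2 receptor coupled to calcium, dye-loaded after overnight culture at 30 C.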
D2 PAM-1 = HTS Assay for Positive Allosteric Modulators of the Human D2 Dopamine Receptor: Primary Screen for Potentiators; D(2) dopamine receptor (Homo sapiens), P14416; HEK293 T-REx D2, calcium flux, EC20 dopamine potentiation; potentiation, % at 10 µM; 0.34% of 340,000 active; AID 485347, 2010;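 active means potentiation over 3 SD above the plate norm, cut at about 30% in these data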; further: 0% is about no effect
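Tetracycline-induced Hek293 Trex D2 cells, force-coupled to calcium, loaded with no-wash calcium dye. Compound added with 180 s kinetic read for agonism, then EC20 dopamine and a further 180 s read for potentiation.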
D2 antag = HTS Assay for Allosteric Antagonists of the Human D2 Dopamine Receptor: Primary Screen for Antagonists. AID 485344, 2010. HEK293 TREx D2 cells, calcium flux, dopamine EC80. inhibition, % at 10 µM. 2% of 340,000 active; in the data active means inhibition above about 30%; inactive means below that, where a call was filed; further: 0% is about no effect
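Antagonism is scored as inhibition of an EC80 dopamine-evoked calcium signal in a force-coupled, tetracycline-inducible HEK293 T-REx D2 line, with compound present 180 s before agonist.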
D2 PAM-2 = Beta-Arrestin HTS for Positive Allosteric Modulators of the Human D2 Dopamine Receptor: Potentiators. D(2) dopamine receptor (Homo sapiens), P14416. DiscoveRx D2 beta-arrestin cells, luminescence, 90 min; 100% = 57 uM dopamine signal. potentiation, % (no concentration beside the values). 0.23% of 360,000 active. AID 624464, 2012; in the data active means potentiation above about 50%; inconclusive means mostly about 30% to 49%
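D2 cells co-treated with compound plus 50 nM dopamine (EC20) for 90 min at 37 deg C to detect potentiation. Beta-arrestin recruitment was read as enzyme-fragment luminescence after 1 h at ambient temperature. Full response was set by 57 uM dopamine.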
D2 ag-2 = Beta-Arrestin HTS for Positive Allosteric Modulators of the Human D2 Dopamine Receptor: Agonists | DiscoveRx PathHunter D2 beta-arrestin, luminescence, 90 min; 100% = 57 uM dopamine signal | AID 624465, 2012 | activation, % (test concentration not listed) | 0.084% of 360,000 active; in the data active means activation above about 40%; inconclusive means between about 15% and that limit
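DiscoveRx PathHunter D2 beta-arrestin cells (2,100/well) attached overnight, then compound-stimulated 90 min at 37 C in HBSS/10 mM HEPES/0.1% Tween-20 buffer; beta-galactosidase complementation read by luminescence after 1 h at ambient temperature. Dopamine 57 uM final (EC100) as control.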
D3 ag = qHTS of D3 Dopamine Receptor Agonist: D3 Dopamine Receptor B-arrestin Agonist Confirmatory Assay. shares compounds with D2 ag-1. DiscoveRx D3 beta-arrestin cells, luminescence, 90 min. Potency, µM (series often up to 76.9 µM), for the others: at the highest dose activation, usual class: activators. 4% of 2,300 active;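 further: potency means the concentration at half of the fitted maximal effect; 100% = dopamine control response; nearly all actives have a fitted effect of over 70% in size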
Target sequence (P35462 whole entry, looked up): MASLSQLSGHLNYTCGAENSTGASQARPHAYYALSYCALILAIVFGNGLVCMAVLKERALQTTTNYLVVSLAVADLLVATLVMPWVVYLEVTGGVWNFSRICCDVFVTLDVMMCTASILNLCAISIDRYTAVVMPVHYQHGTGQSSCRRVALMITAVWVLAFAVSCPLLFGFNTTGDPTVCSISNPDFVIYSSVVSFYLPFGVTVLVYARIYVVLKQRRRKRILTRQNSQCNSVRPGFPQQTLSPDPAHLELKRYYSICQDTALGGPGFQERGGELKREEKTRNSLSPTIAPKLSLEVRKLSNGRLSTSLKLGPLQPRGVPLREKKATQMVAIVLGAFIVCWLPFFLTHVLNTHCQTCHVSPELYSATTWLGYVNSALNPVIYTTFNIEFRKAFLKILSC
D2 ag-3 = qHTS of D3 Dopamine Receptor Agonist: D2 Dopamine Receptor B-arrestin Agonist Counterscreen; shares compounds with D2 ag-1; DiscoveRx PathHunter D2 beta-arrestin, luminescence, 90 min; response scale: percent relative to full dopamine signal; Potency, µM (titrated, usually from 76.9 µM), for inactives: top-dose activation, hits mostly activators; 5.9% of 2,300 active; further: potency means the concentration at half of the fitted maximal effect; % of control where 0% means no effect; nearly all actives have a fitted effect of over 70% in size
Active calls of the source: *. Unless noted, the call rests on the fitted dose curve; in most records, active means well fitted activation curve with a large enough effect; inconclusive means small, poorly fitted or top-dose-only effect; inactive means flat fitted curve, though single readings scatter.

COc1cc(NC(=O)c2ccccc2)c(OC)cc1NC(=O)CN1CCN(c2ccccn2)CC1 was read as D2 ag-1 2, D2 PAM-1 -29, D2 antag -3, D2 PAM-2 inconclusive, D2 ag-2 7, D3 ag inconclusive and D2 ag-3 inconclusive.
`Cc1nc2nc(NCc3ccc(Br)cc3)[nH]n2c(=O)c1Cc1ccccc1` gave D2 ag-1 2 and D2 PAM-1 0.
Screening CCn1cc(S(=O)(=O)c2ccc(C)cc2)c(=O)c2cc(F)c(N3CCCCCC3)cc21 returned D2 ag-1 -2 and D2 PAM-1 -5.
`CCN(CC)CCSc1nnc2c3ccccc3n(Cc3ccccc3)c2n1` gave D2 ag-1 0, D2 PAM-1 -13, D2 antag 60*, D2 PAM-2 -26, D2 ag-2 -5, D3 ag -10% and D2 ag-3 -6%.
`O=C1N=C(N2CCOCC2)S/C1=C\c1ccc(-c2ccccc2Cl)o1` gave D2 ag-1 42*, D2 PAM-1 -16, D2 antag -8, D2 PAM-2 -9, D2 ag-2 8, D3 ag 0% and D2 ag-3 inconclusive.
Screening COc1ccc(OCc2ccc(-c3nc(C#N)c(NCc4ccc(F)cc4)o3)o2)cc1 returned D2 ag-1 0 and D2 PAM-1 -11.
`CN(C)S(=O)(=O)c1cc(NC(=O)CN2CCN(c3ccccc3F)CC2)ccc1Cl` gave D2 ag-1 54*, D2 PAM-1 -11, D2 antag 53*, D2 PAM-2 5, D2 ag-2 inconclusive, D3 ag inconclusive and D2 ag-3 inconclusive.
`CC(=O)c1cccc(NC(=O)CCn2nc(C)c(S(=O)(=O)N3CCCCC3)c2C)c1` gave D2 ag-1 0 and D2 PAM-1 2.
COc1ccc(/C=C2\SC(=S)N(CCC(=O)N3CCCCC3)C2=O)cc1 was read as D2 ag-1 0, D2 PAM-1 16, D2 antag -5, D2 PAM-2 -24 and D2 ag-2 -6.
Cc1ccc(Cl)cc1N1CCN(C(=O)c2cnc(N3CCOCC3)c3ccccc23)CC1 was read as D2 ag-1 0.
For O=C(NCc1cccc(C(F)(F)F)c1)C1CCCN(c2ncccn2)C1 (stereo not given) the results were D2 ag-1 67*, D2 PAM-1 -33, D2 antag 3, D2 PAM-2 -7, D2 ag-2 -3, D3 ag -9% and D2 ag-3 -5%.
CC(C)c1ccc2oc(-c3cc(NC(=O)c4cccnc4)ccc3Cl)nc2c1 was read as D2 ag-1 1 and D2 PAM-1 8.
`CCOC(=O)N1CCC(NC(=O)c2ccc(CS(=O)c3ccc(Cl)cc3)o2)CC1` (stereo not given) gave D2 ag-1 1, D2 PAM-1 0, D2 antag 8, D2 PAM-2 1 and D2 ag-2 0.
